# Reference: PubChem BioAssay (NCATS)
# Inconclusive results are not listed. Entries that show only a call come without a potency. Active and inactive are the calls of the source. Calls follow the shape of the dose curve; as a rule, active = well fitted cell-killing curve with a large enough effect; inconclusive = small, poorly fitted or top-dose-only effect; inactive = flat fitted curve, though single readings scatter.
# Experiment: Cell Viability - LYMP2-007 (AID 979);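 also: cells exposed to compound for 24 h before reading; nearly all actives have a fitted effect of over 60% in size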
# Conditions: LYMP2-007 lymphoblastoid cell viability; series mostly up to 92.2 µM
# Source text: NIH Chemical Genomics Center [NCGC]
# NIH Molecular Libraries Screening Centers Network [MLSCN]
# National Institutes of Environmental Health Sciences [NIEHS]
# National Toxicology Program [NTP]
# We have developed a 1536-well cell-based assay for quantitative high throughput screening (qHTS) against a number of cell lines to determine in vitro cytotoxicity of small molecules. This particular assay uses a human lymphoblastoid cell line (LYMP2-007) purchased from Coriell Institute for Medical Research.
# NCGC Assay Protocol Summary:
# The CellTiter-Glo luminescent cell viability assay (Promega) is a homogeneous method to measure the number of viable cells in culture. The end point readout of this assay is based on quantitation of intracellular ATP, an indicator of metabolic activity, using the luciferase reaction. Luciferase catalyzes the oxidation of beetle Luciferin to oxyluciferin and light in the presence of ATP. The luminescent signal is proportional to amount of ATP present.
# Using the CellTiter-Glo luminescent cell viability assay, the amount of cellular ATP was measured in the lymphoblastoid cell line with complete culture medium following compound treatment for 24 hours. The assay was performed in opaque white Kalypsys 1536-well plates. In the screen, tetraoctylammonium bromide was used as positive control. Library compounds were measured for their ability to cause acute toxicity in the cell line, as reflected by a decrease in intracellular ATP levels, in a concentration-dependent manner. […] AC50 values were determined from concentration-response data modeled with the standard Hill equation.
# qHTS protocol for CellTiter Glo lymphoblastoid cellular assay
# [Step] [Parameter] [Value] [Description]
# 1. Reagent; 5 uL; 2500 lymphoblastoid cells/well
# 2. Time; 5 hr; 37 C incubation
# 4. Controls; 23 nL; Tetraoctylammonium bromide 6.4pM to 92 uM
# 5. Time; 24 hr; 37 C incubation
# 6. Reagent; 5 uL; CellTiter Glo reagent
# 7. Time; 30 min; Room Temperature
# 8. Detection; Luminescence; Viewlux plate reader
# Keywords: cell viability, cytotoxicity, lymphoblastoid cell line, luminescence, NTPHTS, NTPHTS_NCGC, NIEHS, DSSTox, MLSMR, MLSCN, NIH Roadmap, qHTS, NCGC
# Potency is read from the fitted curve at half-maximal effect.
row,SMILES,Potency
1,C1CC2OC2CC1C1CO1 (stereo not given),inactive
2,O=C(O)c1cc(Cl)ccc1Cl,inactive
3,Nc1c(Br)cc([N+](=O)[O-])cc1[N+](=O)[O-],inactive
4,c1ccc(OCC2CO2)cc1 (stereo not given),inactive
5,O=C(O)C(Cl)Br (stereo not given),inactive
6,O=P(OCCCl)(OCCCl)OCCCl,inactive
7,C/C=C/CC#N,inactive
8,C=C(C)CCl,inactive
9,OCC(Cl)CCl (stereo not given),inactive
10,Nc1cccc(Cl)c1,inactive
11,Cc1ccc(N=C=O)cc1N=C=O,inactive
12,CN(C)N=O,inactive
13,CCSC(=O)N1CCCCCC1,inactive
14,ClC(Cl)c1ccccc1,inactive
15,BrCCc1ccccc1,inactive
16,O=[N+]([O-])c1ccc(Cl)cc1,inactive
17,OCCBr,inactive
18,CCCCC(=O)Cl,inactive
19,Brc1cccc(-c2ccccc2)c1,inactive
20,Cl/C=C/CCl,inactive

row,SMILES,Potency
1,NNC(N)=S,inactive
2,Oc1cc(Cl)cc(Cl)c1,inactive
3,CN(C)C(=O)Nc1ccc(Cl)cc1,inactive
4,Nc1ccc(Cc2ccc(N)cc2)cc1,inactive
5,CC(=O)NNc1ccccc1,inactive
6,O=[N+]([O-])CCO,inactive
7,O=S(=O)(O)F,inactive
8,Cc1ccc(N)cc1N,inactive
9,O=C(O)c1cccc(Cl)c1,inactive
10,Nc1cccc2ccccc12,39.8 µM (active)
11,CN(C)C(=O)Cl,inactive
12,Nc1cc(Cl)cc(C(=O)O)c1Cl,inactive
13,C=CCCC#N,inactive
14,N#CC(O)c1ccccc1 (stereo not given),inactive
15,C=CCO,inactive
16,Oc1cccc(Cl)c1Cl,inactive
17,CCC[N+](=O)[O-],inactive
18,CCOP(=S)(OCC)Oc1nc(Cl)c(Cl)cc1Cl,inactive
19,Clc1ccc(C(c2ccccc2Cl)C(Cl)(Cl)Cl)cc1 (stereo not given),inactive
20,CN(C)c1ccccc1,inactive
